Bioassay records deposited in PubChem BioAssay by Broad Institute.
HSF1 inh: HSF1 inhibition | NIH3T3-HGL HSE-luciferase, MG132-induced, luminescence 8 h; hits give low values | 300,000 tested, 0.77% active | activity change, negative = inhibition, % at 7.5 µM (by protocol);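 active = more than half of replicate wells show activity change below -50%, luminescence cut by over half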;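 also: luciferase reports HSF-1 transcriptional activity via heat shock element; 0% = median of DMSO wells and -100% = zero luminescence signal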
HSF1 activator: increases HSF-1 driven luciferase reporter signal | activation, % at 9 µM | NIH3T3-HGL HSF-1 luciferase reporter, MG132, 8 h; 100% = twice DMSO control signal | AID 504408 | 300,000 tested, 1.7% active;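 active = mean replicate activation of at least 50% with a set share of replicates each reaching 50%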;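 also: 0% = median of the neutral control wells and 100% = twice that signal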
Vif imaging: HIV Vif inhibition; HEK293T cells, Vif self-association by quenched fluorescence, imaging, 24 h; inhibition, % at 7.49 µM; 340,000 tested, 0.35% active; AID 602346; in the data active = inhibition above about 50%, passing the limit was not always enough
esBAF inh: inhibitors of esBAF chromatin remodeling in mouse ES cells | Bmi1-luciferase knock-in reporter, 24 h; 100% = twice the neutral-well signal | reporter increase, % at 12.5 µM | 350,000 tested, 2% active | AID 602393; in the data active = activation above about 40%;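 also: 0% = median of the plate's neutral control wells and 100% = double that signal; a rise in the Bmi1 reporter signal indicates esBAF inhibition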
Numbers without * were called inactive; ? = inconclusive; · = not tested or not shown. The list is not random: actives were taken first. Their share in the collection is about 3.4%.

SMILES	HSF1 inh	HSF1 activator	Vif imaging	esBAF inh
C/C=C/c1ccc2c(c1)O[C@H](CN(C)C)[C@@H](C)CN([C@H](C)CO)S2(=O)=O	·	·	·	1
c1ccc2nc(-c3ccncc3)ccc2c1	11	47	14	31
CC(C)NC(=O)Nc1ccc2c(c1)CC(=O)N([C@H](C)CO)C[C@H](C)[C@@H](CN(C)Cc1ccc(-c3ccccc3)cc1)O2	·	·	·	-3
COc1cc(C(=O)Nc2ccc(N(C)C)cc2)cc(OC)c1OC	21	29	·	71*
O=[N+]([O-])c1ccc(S(=O)(=O)N2CCSC2c2ccco2)cc1 (centres undefined)	19	51*	2	·
Cc1ccc(-c2nc3ccccc3[nH]2)cc1NC(=S)NC(=O)c1ccccc1Br	18	30	-20	58*
NC(=O)c1ccsc1NC(=O)CN1C(=O)NC2(CCCCC2)C1=O	·	·	7	0
Cc1c(OCC(=O)NCCCn2ccnc2)ccc2c3c(c(=O)oc12)CCCC3	30	57*	0	-1
COc1cccc(/C=N/NC(=O)c2cnn(-c3ccccc3)c2N)c1	2	13	5	60*
COc1ccc(N2CCN(S(=O)(=O)c3cc4c(cc3C)N(C(C)=O)CCO4)CC2)cc1	-58*	-67	·	-2
Cc1ccc(CN2CCN(CC(=O)N=Nc3c(O)[nH]c4ccccc34)CC2)cc1	6	9	1	·
C=CCn1c(SCC(=O)NCCCC)nc2scc(-c3ccco3)c2c1=O	32	10	5	5
COc1ccc(OCCNS(=O)(=O)c2ccccc2)cc1	-2	4	52*	7
CCOC(=O)N1CCN(S(=O)(=O)N2CCCC(C(=O)NCc3ccccc3Cl)C2)CC1 (centres undefined)	-53*	-64	-3	2
CCC(=O)NC[C@H]1[C@@H](c2ccccc2)[C@H](CO)N1C(=O)C1CC1	·	·	·	-1
CCCCCNC(=O)C1CCC(Cn2c(=S)[nH]c3ccccc3c2=O)CC1 (centres undefined)	28	85*	-1	2
C[C@@H]1CN([C@@H](C)CO)C(=O)c2cc(NS(=O)(=O)c3ccccc3)ccc2O[C@@H]1CN(C)S(C)(=O)=O	·	·	·	1
Cc1ccccc1NC(=O)COC(=O)CCc1nc2ccccc2c(=O)[nH]1	4	-1	2	2
Oc1ccc(C2=NN(c3ccccc3)C(c3ccc(F)cc3)C2)cc1 (centres undefined)	-75*	-80	16	5
CC(C)(C)c1ccc(OCCCC(=O)Nc2ccc(S(N)(=O)=O)cc2)cc1	26	56*	-22	·
COc1cccc(-c2nnc(-c3ccc(C)o3)o2)c1	28	63*	8	-29
CCOc1ccc(/C=C2\CCC(C3CCCC3)C2=O)cc1OC (centres undefined)	4	17	-14	17
Cc1cccc(NC(=O)c2cnn3ccccc23)c1C	20	21	22	42*
CCOC(=O)C1=NOC2C3CC(C12)C1C(=O)N(CCc2ccc(OC)c(OC)c2)C(=O)C31 (centres undefined)	-71*	-79	5	4
C[C@H](CO)N1C[C@H](C)[C@@H](CN(C)C(=O)NC2CCCC2)Oc2ncc(C#CC3CCCCC3)cc2C1=O	·	·	·	7
SMILES	HSF1 inh	HSF1 activator	Vif imaging	esBAF inh
O=C(NCC1COc2ccccc2O1)c1ccc(Cl)cc1 (centres undefined)	31	62*	-11	8
CC(C)C#Cc1ccc2c(c1)O[C@@H](CN(C)Cc1cncnc1)[C@@H](C)CN([C@@H](C)CO)S2(=O)=O	·	·	·	9
O=C(Nc1cccn2ncnc12)C(F)(F)F	19	63*	?	7
Cc1nnc(SCc2ccc(F)cc2Cl)s1	12	35	-3	50*
Cc1cc2c(cc1C)NC(=O)CC(c1ccccc1)=N2	·	·	6	·
C[C@@H]1CN([C@@H](C)CO)C(=O)c2cccc(NC(=O)c3ccncc3)c2O[C@H]1CN(C)C(=O)Nc1ccc2c(c1)OCO2	·	·	·	-1
ClCCn1cnc2c(SCc3ccccc3Cl)ncnc21	·	·	3	33
COCCn1c(COC)nc2ccccc21	-5	-7	1	-8
CCOC(=O)c1c(C)[nH]c(C2=NNC(=Nc3cccc(Cl)c3)SC2)c1C	-75*	-75	·	·
C/C(=N\NC(=O)c1c([N+](=O)[O-])c(C)nn1C)c1ccc(NC(=O)C2CCCC2)cc1	-1	-13	64*	-19
CN(C)c1ccc(C(=O)/C=C/c2ccco2)cc1	18	68*	-9	·
CC(C)n1c(=O)c2ccccc2n1C(=O)c1ccccc1	·	·	-3	-2
O=C(NCc1ccco1)C1OCCc2ccccc21 (centres undefined)	23	41	4	-3
Cc1ccc(C(=O)Cn2c(C(=O)/C=C/c3ccccc3)nc3ccccc32)cc1	166	186*	7	-36
